Screening results: PubChem BioAssay, National Center for Advancing Translational Sciences (NCATS)
DT40 TDP1 no CPT – qHTS for Inhibitors of human tyrosyl-DNA phosphodiesterase 1 (TDP1): qHTS in cells in absence of CPT | Potency, µM (top dose mostly 46.2 µM), for the others: at the highest dose activity change, negative = growth inhibition, most hits filed as inhibitors | DT40 Tdp1-/- hTDP1 cells, no CPT, ATP luminescence, 48 h | 420,000 compounds, 15% hits | AID 686978, 2013; further: potency means the concentration at half of the fitted maximal effect; on the % scale 0 is the no-effect control and ±100 the full control effect; nearly all actives have a fitted effect of over 55% in size
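Chicken DT40 Tdp1-/- cells stably complemented with human TDP1 were seeded at 400 cells/well with DMSO in place of 20 nM camptothecin. After compound pinning, cells grew at least 48 hr at 37 °C; viability read by CellTiter-Glo luminescence.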
D3 ag – qHTS of D3 Dopamine Receptor Agonist: qHTS. max activation, %. D(3) dopamine receptor (Homo sapiens), P35462. 410,000 compounds, 0.58% hits. D3R DiscoveRx beta-arrestin cells, luminescence, 90 min; in the data active means max activation above about 30%; further: 0% is about no effect
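Agonist mode: compounds and dopamine controls were applied to plated cells for 90 min at 37 degrees C after an overnight attachment at 1500 cells/well. Luminescent read-out followed 30 - 60 minutes at room temperature with DiscoveRx detection reagent.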
ClpP mod – qHTS Assay for Activators of ClpP | AID 651965, 2013 | 340,000 compounds, 1.9% hits | purified B. subtilis ClpP, FRET peptide cleavage, 20 min | Potency, µM (doses to about 57.5 µM), inactives show top-dose activity change, negative = active; active means well fitted falling curve with a large enough effect; inconclusive means small, poorly fitted or top-dose-only effect; inactive means no such curve, though single readings can be large or run the other way; further: potency means the concentration at half of the fitted maximal effect; the source files actives as falling curves though it sought activators and does not explain the sign; nearly all actives have a fitted effect of over 65% in size
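Purified B. subtilis ClpP, 10 microg/mL final in Tris/HCl pH8 with KCl, BSA, glycerol and Tween-20, cleaved an Abz/nitrotyrosine-quenched decapeptide. Fluorescence (ex 320, em 430) was read at 0 and 20 min at room temperature. Delta was normalized to 5.8 microM ADEP and DMSO/no-enzyme controls.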
IL-1B inflam inh – qHTS for Inhibitors of Inflammasome Signaling: IL-1-beta AlphaLISA Primary Screen. THP-1 LPS/ATP IL-1B secretion, AlphaLISA, 16 h; hits give low values. 360,000 compounds, 4.7% hits. activity change, % at 57.5 µM. AID 743279, 2014; in the data active means activity change below about -50%; inconclusive means mostly about -30% to -49%; further: on the % scale 0 is the no-effect control and ±100 the full control effect
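THP-1 cells pretreated 1 hr with compounds (up to 57.5 uM final), then stimulated with LPS (250 ng/mL final) plus ATP (1.25 mM final); secreted IL-1B measured by AlphaLISA after 16 hr, decreased signal indicating inhibition.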
D3 antag – qHTS of D3 Dopamine Receptor Antagonist: qHTS. max response, negative = inhibition, %. D(3) dopamine receptor (Homo sapiens), P35462. D3R cells, DiscoveRx beta-arrestin luminescence, antagonist mode; hits give low values. AID 652054, 2013. 360,000 compounds, 2.5% hits; in the data active means max response below about -50%; inconclusive means no clear call, values can overlap the other calls; further: on the % scale 0 is the no-effect control and ±100 the full control effect
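Cells plated overnight at 1500 cells/well, then exposed to library compounds with dopamine controls for 90 minutes at 37 degrees C. DiscoveRx reagent added for 30–60 minutes at room temperature; luminescence read, quantitative HTS format.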
TDP1 cell CPT – qHTS for Inhibitors of human tyrosyl-DNA phosphodiesterase 1 (TDP1): qHTS in cells in presence of CPT; AID 686979, 2013; Potency, µM (titrated, usually from 46.2 µM), inactives show at the highest dose activity change, negative = growth inhibition, usual class: inhibitors; chicken DT40 Tdp1-/-;hTDP1 cells + 20 nM CPT, ATP luminescence, 48 h; 420,000 compounds, 12% hits; further: potency means the concentration at half of the fitted maximal effect; on the % scale 0 is the no-effect control and ±100 the full control effect; nearly all actives have a fitted effect of over 55% in size
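Chicken DT40 Tdp1-/- cells complemented with human TDP1, 400 cells/well, exposed to compounds plus 20 nM camptothecin for at least 48 h at 37 C; viability read as ATP content by CellTiter-Glo luminescence.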
An asterisk follows results filed as active; ? = inconclusive; · = no result given. Most compounds without a hit are left out; they make up all but 21% or so of the library. Unless noted, the call rests on the fitted dose curve; in most records, active means well fitted inhibition curve with a large enough effect; inconclusive means small, poorly fitted or top-dose-only effect; inactive means flat fitted curve, though single readings scatter.

SMILES	DT40 TDP1 no CPT	D3 ag	ClpP mod	IL-1B inflam inh	D3 antag	TDP1 cell CPT
CC1CCN(CCOc2ccc(C(=O)c3ccccc3)cc2)CC1	?	-17	1%	-5	-29	16µM*
COc1ccccc1NC(=O)N1c2ccccc2Sc2ccccc21	15µM*	-10	?	·	·	15µM*
CC1=NN(C(N)=S)C(C)(C)C1	-4%	7	2%	15	4	25%
CCOC(=O)CCCNC(=O)CN1CCC(c2nc3ccccc3s2)CC1	?	-11	-1%	10	?	-22%
Cc1cc(=O)oc2cc(OCC(O)CN3CCc4ccccc4C3)ccc12 (stereo unspecified)	?	-22	?	-8	-55*	-32%
Oc1ccc(Cl)cc1C=Nc1ccccc1Br	-20%	-4	?	26	0	-1%
CCOc1ccc2nc(NC(=O)C3=NNC(=O)CC3)sc2c1	11%	0	-4%	-2	12	7%
CCC(C)[C@H](NC(=O)N1CC(=O)Nc2ccccc21)C(=O)Nc1ccccc1C (stereo partly specified)	?	-3	-2%	23	4	16µM*
CCN(CC)S(=O)(=O)c1cc(-c2nn(C)c(=O)c3ccccc23)ccc1C	16µM*	-3	-2%	38	-22	23µM*
CSc1ccccc1NC(=O)c1ccc(CN2CCOCC2)cc1	-1%	11	·	-7	-24	-14%
Cc1nn(CC(=O)NCCCN2C(C)CCCC2C)c(=O)c2cc3occc3n12 (stereo unspecified)	28%	0	-4%	-24	10	-19%
Cc1ccc2nc3[nH]c(=O)[nH]c(=O)c3c(N)c2c1	8.2µM*	19	·	-6	4	?
C/C(=N\Nc1ccc2nncn2n1)c1ccco1	0%	4	-2%	3	5	1%
COc1ccc(-c2cccc(C3CC=CC4C3C(=O)N(Cc3ccccc3)C4c3ccc4ccccc4c3)c2)cc1 (stereo unspecified)	15µM*	5	-10%	43	-8	18µM*
CC(=O)c1ccsc1B(O)O	-8%	·	0%	·	·	-24%
Cc1cccn2c(=O)nc(SCC(=O)NCCc3ccccc3)nc12	-11%	-1	?	8	0	-2%
Cc1cnc(=O)[nH]c1SCC(=O)Nc1cc(C(F)(F)F)ccc1Cl	-26%	6	-2%	·	·	-1%
O=S(=O)(NCCNCC=Cc1ccc(Br)cc1)c1cccc2cnccc12	14µM*	·	-2%	·	·	10µM*
Cc1ccc(Nc2nc3nonc3nc2Nc2cccc(C(F)(F)F)c2)cc1Cl	0.46µM*	-19	-3%	·	·	0.52µM*
CCOCCCn1c(=O)c2ccccc2n2c(=S)[nH]nc12	-13%	1	7%	-7	-10	7%
N#CC(Sc1ccccn1)c1ccc(Cl)cc1 (stereo unspecified)	?	5	·	-100*	-3	?
Cc1ccc(Cc2c(C)nc3nc(SCC(=O)NCCC(C)C)nn3c2C)cc1	23µM*	-9	0%	·	·	?
Cc1ccc(CNC(=O)CCc2c(C)nc3nc(C)nn3c2C)cc1	-9%	2	-4%	·	·	-11%
O=C(Nc1cccc(Cl)c1)c1cc(F)cc2c1OCOC2	1%	14	·	-3	12	9%
Cc1ccccc1CN1C(=O)C2(OCCCO2)c2ccccc21	?	21	0%	-8	-11	11µM*
SMILES	DT40 TDP1 no CPT	D3 ag	ClpP mod	IL-1B inflam inh	D3 antag	TDP1 cell CPT
COc1ccc2c(c1)/C(=C/c1cc(OC)c(OC)c(OC)c1)C(=O)N2	0.73µM*	3	60%	-6	-7	0.52µM*
C=CCC[C@@H](Cc1ccc(F)cc1)C(=O)OC[C@H](Cc1c[nH]c2ccccc12)NC(=O)[C@@H](CC=C)CC(=O)N[C@H](CO)Cc1ccccc1	?	31*	0%	-8	42	?
CCOC(=O)C1=CN(Cc2cccc(-c3ccc(Cl)nc3)c2)S(=O)(=O)N(C)C1C (stereo unspecified)	21µM*	-27	-8%	?	-8	23µM*
CCC1=NN(C(=O)Cc2ccc(OC)cc2)C(O)(C(F)(F)F)C1 (stereo unspecified)	21µM*	3	-1%	10	-23	29µM*
CCN(C(=O)CSc1ncccc1C(=O)OC(C)C)c1cccc(C)c1	?	-11	-2%	-20	21	21µM*
CN(CCCNC(=O)C1CCC(=O)N1Cc1ccccc1Cl)c1ccccc1 (stereo unspecified)	?	-21	-1%	-12	13	-21%
CCN(Cc1cnn(C)c1)C(=O)c1cc(COc2ccc3c(c2)CCCC3)on1	12µM*	5	1%	-6	1	16µM*
CCOc1ccc(-c2nnc(SCC(=O)NCc3ccc(C)cc3)nc2-c2ccc(OCC)cc2)cc1	13µM*	-14	1%	·	·	?
O=C1CCc2cc(S(=O)(=O)Nc3ccccc3)cc3c2N1CC3	-4%	2	-1%	23	-8	8%
COc1ccccc1OCC(=O)N(Cc1nc(-c2ccccc2)no1)C(C)C	?	9	·	-59*	4	-18%
Cc1cccc(NC(=O)CN2C(=O)c3cccnc3Oc3ccc(Cl)cc32)c1C	21µM*	10	-2%	·	·	-98%
Cc1ccc2c(=O)cc(C(=O)Nc3ccc(S(=O)(=O)N(C)Cc4ccccc4)cc3)oc2c1C	3.3µM*	-9	0%	·	·	4.1µM*
CCOC(=O)C1CCCN(C(=O)Cc2ccc(C)cc2)C1 (stereo unspecified)	18µM*	0	1%	6	1	?
